Source: the supplement of paper PMC4371806
Over roughly 1,600 compounds, “plate-normalized OD600 growth (mean of duplicates)” has its median near 0.31; the lowest 2% begin near 0.23. The sample holds the lowest values, similar compounds and a random draw of the others, so the mix is not that of the screen.

System: Escherichia coli BW25113
Assay: plate-normalized OD600 growth (mean of duplicates) (OD600 (normalized)); higher = more growth (less inhibition)
Details: 10 µM
Method: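 E. coli BW25113 in LB (100 µl, 96-well, no shaking) was exposed to 10 µM of each compound (here the ChemBridge subset of a ~30,000-member library) and grown at 37°C for 24 h or 15°C for 48 h, in duplicate. Growth was read as OD600 and the duplicate ODs were normalized across screening plates to correct plate-to-plate variation.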

SMILES | plate-normalized OD600 growth (temperature: 15°C, 48 h) | plate-normalized OD600 growth (temperature: 37°C, 24 h)
O=C(O)CSc1nccn1Cc1ccccc1 | 0.244 | 0.625
N#CSc1cnc(NC2CCCCC2)s1 | 0.254 | 0.611
Cc1ccc(CN(C)CCc2ccccn2)cc1 | 0.272 | 0.619
O=C1CCCc2c1nc(-c1cccc([N+](=O)[O-])c1)n2O | 0.224 | 0.596
CC(=O)c1ccc(NS(=O)(=O)c2cc(S(=O)(=O)c3ccccc3)ccc2C)cc1 | 0.278 | 0.649
NC(=O)CCC(=O)NC12CC3CC(CC(C3)C1)C2 | 0.227 | 0.599
Cc1onc(-c2ccccc2Cl)c1C(=O)NCc1ccc2c(c1)OCO2 | 0.261 | 0.619
O=C1c2ccccc2C(=O)C1c1nc2ccccc2[nH]1 | 0.269 | 0.667
Cc1cc(C)n(-c2nc(-c3ccc(F)cc3)cs2)n1 | 0.254 | 0.625
COc1cccc(-c2nc(Cc3ccc(Cl)cc3)no2)c1 | 0.253 | 0.601
COc1cc(CN2CCSCC2)c([N+](=O)[O-])cc1OC | 0.23 | 0.6
O=C(NCC1CCCO1)c1ccc2c(c1)OCO2 (centres undefined) | 0.243 | 0.615
CCOc1ccc(Nc2nc(-c3ccc(CC(C)C)cc3)cs2)cc1 | 0.223 | 0.624
O=C1c2cccc([N+](=O)[O-])c2C(=O)N1n1cnnc1 | 0.258 | 0.629
c1ccc2c(c1)CCN(Cc1ccncc1)C2 | 0.236 | 0.651
CC(C)CS(=O)(=O)c1cccs1 | 0.253 | 0.616
Fc1ccc(CN2CCN(c3ccccn3)CC2)c(F)c1 | 0.244 | 0.601
C=CCOc1ccccc1CN1CCCN(C)CC1 | 0.217 | 0.595
Cc1n[nH]c(=O)c2cc3c(C)n[nH]c(=O)c3cc12 | 0.259 | 0.622
O=C(O)CCC(=O)Nc1ccc(-c2nc3ccccc3[nH]2)cc1 | 0.247 | 0.602
COc1cc2c(cc1OC)C(c1cc(OC)c(OC)c(OC)c1)N(C)CC2 (centres undefined) | 0.244 | 0.624
Cc1ccc(OCCCNC(C)(C)C)cc1 | 0.244 | 0.608
COc1ccc(-c2cn3ccccc3n2)cc1F | 0.229 | 0.633

SMILES | plate-normalized OD600 growth (temperature: 15°C, 48 h) | plate-normalized OD600 growth (temperature: 37°C, 24 h)
O=[N+]([O-])c1ccc(N2CCN(Cc3cccs3)CC2)cc1 | 0.22 | 0.599
COc1cccc(OC)c1C(=O)N1CCN(Cc2cccc([N+](=O)[O-])c2)CC1 | 0.266 | 0.645
COc1ccc(-c2csc(N)n2)cc1Br | 0.26 | 0.647
O=C(c1ccc([N+](=O)[O-])o1)N1CCN(c2cccc(Cl)c2)CC1 | 0.212 | 0.611
Cc1ccc(S(=O)(=O)N(CC(=O)O)c2cccc(Cl)c2)cc1 | 0.268 | 0.636
Cc1ccc(-c2nc3ccccc3[nH]2)cc1N | 0.222 | 0.616
COc1ccc(-c2cc(=O)n(CCC#N)[nH]2)cc1 | 0.266 | 0.622
COc1cccc(NC(=O)c2ccncc2)c1 | 0.261 | 0.618
COc1ccc(C)cc1NCc1ccc(SC)cc1 | 0.282 | 0.644
Cc1cc([N+](=O)[O-])nn1CC(=O)NCC(C)C | 0.264 | 0.617
O=C(COc1ccc(Cl)cc1Cl)Nc1ccc(C(=O)O)cc1 | 0.261 | 0.618
CCN(CC)CCCOc1ccc(C)cc1 | 0.255 | 0.632
CC(=O)NC(C)(CC(=O)c1ccccc1)c1ccccc1 (centres undefined) | 0.227 | 0.639
COc1ccc(NC(=O)Nc2ccc(F)c(Cl)c2)cc1 | 0.283 | 0.58
N#Cc1ccc(-c2cccs2)[nH]c1=O | 0.236 | 0.644
COc1ccc(N/C=C(/c2cc(O)ccc2O)[N+](=O)[O-])cc1 | 0.255 | 0.624
Cc1ccc2nc(/C(C#N)=C\c3ccco3)[nH]c2c1 | 0.242 | 0.599
O=C(/C=C/c1ccc(-c2ccc(F)cc2)o1)c1cccs1 | 0.253 | 0.617
O=C1CCCc2occ(-c3ccc([N+](=O)[O-])cc3)c21 | 0.253 | 0.634
O=Cc1ccc(-c2ccc(Cl)c(C(=O)O)c2)o1 | 0.268 | 0.622
CCOC(=O)N1CCN(Cc2ccc(N(C)C)cc2)CC1 | 0.219 | 0.58
CCOc1ccc(Nc2nc(-c3ccc(C)c(C)c3)cs2)cc1 | 0.248 | 0.605
CN1CCCN(Cc2ccc([N+](=O)[O-])o2)CC1 | 0.258 | 0.607

SMILES | plate-normalized OD600 growth (temperature: 15°C, 48 h) | plate-normalized OD600 growth (temperature: 37°C, 24 h)
COc1ccc(S(=O)(=O)N2CCN(Cc3cccc(F)c3)CC2)cc1 | 0.245 | 0.614
O=C(Nc1ccc(Oc2ccc(NC(=O)c3cccnc3)cc2)cc1)c1cccnc1 | 0.27 | 0.629
CC(C)(C)c1ccccc1OCCCSC#N | 0.233 | 0.622
Cc1ccsc1CN1CCN(c2ccc([N+](=O)[O-])cc2)CC1 | 0.256 | 0.634
CCOc1ccc(NC(=O)CC2Nc3ccccc3NC2=O)cc1 (centres undefined) | 0.273 | 0.648
c1cncc(-c2nc3c4c5c(sc4ncn3n2)CCCC5)c1 | 0.261 | 0.628
c1ccc(OCCCCN2CCCCC2)cc1 | 0.241 | 0.621
CCC1CCC(NCc2cccc(OC)c2OC)CC1 (centres undefined) | 0.253 | 0.603
O=c1[nH]c2nonc2nc1Nc1ccccc1 | 0.245 | 0.603
COc1ccc(C(C)=O)cc1Cc1c(O)nc(SC)[nH]c1=O | 0.247 | 0.629
Fc1ccccc1OCCCCN1CCCCC1 | 0.214 | 0.61
C=CCSc1nc(O)c(CC)c(=O)n1-c1ccccc1 | 0.233 | 0.62
CC1=C(C#N)C(c2cccnc2)C2=C(CC(c3ccc(Cl)cc3)CC2=O)N1 (centres undefined) | 0.225 | 0.623
O=C(Nc1ccc(Cl)cc1)c1ccccc1Br | 0.264 | 0.633
CCOc1ccccc1N1CCN(C(=O)c2ccccc2C)CC1 | 0.287 | 0.646
COc1ccc(S(=O)(=O)N2CCCC2)cc1 | 0.219 | 0.612
CN1CCC(NCc2ccccc2F)CC1 | 0.212 | 0.645
Clc1ccccc1N1CCN(Cc2ccc(Br)o2)CC1 | 0.245 | 0.606
COc1ccc2nc3c(nc2c1)C(=O)c1ccccc1-3 | 0.234 | 0.611
O=C(Nc1ccc(F)cc1F)c1cccc(Br)c1 | 0.259 | 0.605
Cc1ccccc1OCCCCN1CCCCC1 | 0.265 | 0.623
CC(=O)c1ccc(OCCOc2ccc(C(C)=O)cc2)cc1 | 0.248 | 0.607
c1ccc(CCCN2CCOCC2)cc1 | 0.251 | 0.615

SMILES | plate-normalized OD600 growth (temperature: 15°C, 48 h) | plate-normalized OD600 growth (temperature: 37°C, 24 h)
COc1ccc(CNC2C3CC4CC(C3)CC2C4)c(OC)c1 (centres undefined) | 0.224 | 0.615
CN1CCCC1CCNC1CC2CCC1C2 (centres undefined) | 0.299 | 0.637
Cc1cc(C)n(C(=O)c2ccc(Cl)cc2)n1 | 0.256 | 0.636
O=C(Nc1cccc([N+](=O)[O-])c1)c1cc(S(=O)(=O)Nc2ccccc2)ccc1Cl | 0.256 | 0.621
N#CSCCCCOc1ccccc1Cl | 0.251 | 0.605
Nc1nc(-c2ccco2)nc(-c2ccco2)n1 | 0.272 | 0.646
Fc1ccccc1OCCSc1ncnc2nc[nH]c12 | 0.258 | 0.613
CC(C)(C)c1ccccc1OCCCCSC#N | 0.209 | 0.619
CCCc1noc2c1C(=O)CC(C)(C)C2 | 0.261 | 0.622
O=C1CC(N2CCOCC2)C(=O)N1c1ccc(I)cc1 (centres undefined) | 0.257 | 0.645
CCc1ccccc1NS(=O)(=O)c1ccc(F)cc1 | 0.21 | 0.618
Nc1nc2sc3c(c2cc1C(=O)N1CCOCC1)CCCC3 | 0.253 | 0.625
CC(=O)Nc1ccc(S(=O)(=O)N2CCN(C)CC2)cc1 | 0.258 | 0.646
NS(=O)(=O)c1ccc(-c2ccc(C=O)o2)cc1 | 0.227 | 0.612
O=[N+]([O-])c1ccc(N2CCN(Cc3ccc(Br)s3)CC2)cc1 | 0.242 | 0.58
OC(COc1ccc(C23CC4CC(CC(C4)C2)C3)cc1)CN1CCOCC1 (centres undefined) | 0.243 | 0.592
c1ccc(CN2C3=NCCCN3c3ccccc32)cc1 | 0.249 | 0.625
CCCCOc1ccc(C2(C)CC(=O)NC2=O)cc1 (centres undefined) | 0.258 | 0.634
O=[N+]([O-])c1ccc2[nH]c3c(c2c1)CCCC3NC1CCN(CCc2ccccc2)CC1 (centres undefined) | 0.249 | 0.578
Cc1nc(C)c(-c2cc(C)c3c(C)nc(C)nc3n2)c(N)n1 | 0.252 | 0.617
Cc1[nH]n(-c2ccccc2)c(=O)c1C=O | 0.224 | 0.605
Cc1ccc(NCc2ccc([N+](=O)[O-])cc2)cc1C | 0.237 | 0.605
CC1(C)CC(=O)C=C(Nc2ccc(F)c(F)c2)C1 | 0.247 | 0.617

SMILES | plate-normalized OD600 growth (temperature: 15°C, 48 h) | plate-normalized OD600 growth (temperature: 37°C, 24 h)
O=[N+]([O-])c1ccc(CNC2CCCC2)cc1 | 0.254 | 0.621
Cn1cc(/C=C/c2nc3ccccc3c(=O)[nH]2)c2ccccc21 | 0.248 | 0.604
Nc1ccc(Cl)cc1SCC(=O)O | 0.242 | 0.599
CC1(C)CC(n2c(NN)nc3c(c2=O)C2(CCCCC2)Cc2ccccc2-3)CCO1 (centres undefined) | 0.255 | 0.631
CCC1CCCCN1C(=O)c1cccc([N+](=O)[O-])c1C (centres undefined) | 0.247 | 0.612
CCCCOC(=O)Nc1nnc(CCc2ccccc2)s1 | 0.265 | 0.623
CC(Nc1cc(=O)n(C)c(=O)[nH]1)c1ccccc1 (centres undefined) | 0.254 | 0.611
O=C1CCCc2c1nn(-c1ccccc1)[n+]2[O-] | 0.249 | 0.618
COc1ccc(NC(=O)c2ccccc2OC)cc1OC | 0.248 | 0.615
O=C(c1ccccc1[N+](=O)[O-])N1CCN(C(c2ccccc2)c2ccccc2)CC1 | 0.259 | 0.627
Cc1nc(N)sc1-c1csc(Nc2ccc(O)cc2)n1 | 0.239 | 0.621
O=C1c2ccccc2C(=O)N1c1nccs1 | 0.239 | 0.622
Cc1[nH]nc2c1C(c1ccccc1I)C(C#N)=C(N)O2 (centres undefined) | 0.233 | 0.613
Cc1nc(-c2ccccc2)cc(N2CCCC2)n1 | 0.253 | 0.616
CCN(CC)CCCOc1ccc([N+](=O)[O-])cc1 | 0.246 | 0.624
C=CCNC(=O)c1ccc(CN2CCc3ccccc3C2)cc1 | 0.217 | 0.6
CN1CCN(C(=O)CC(c2ccccc2)c2ccccc2)CC1 | 0.253 | 0.62
Cc1ccc(-c2csc(Nc3ccc(F)cc3)n2)cc1C | 0.218 | 0.604
CCSc1sc(CC)cc1C(N)=O | 0.239 | 0.621
C1CCCC(NCCN2CCCCC2)CCC1 | 0.234 | 0.588
